Some of the results follow. A call without a number means that no potency is given here. Records with an inconclusive call do not appear. Calls of active or inactive are those of the source. Calls follow the shape of the dose curve; as a rule, active = well fitted inhibition curve with a large enough effect; inconclusive = small, poorly fitted or top-dose-only effect; inactive = no such curve, though single readings can be large or run the other way.
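Also: 44 h compound exposure; nearly all actives have a fitted effect of over 55% in size.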

The assay is described as follows: qHTS Assay for Inhibitors of Hepatitis C Virus (HCV): Cytotoxicity Counterscreen for Cherry-picked Compounds. Particulars: HCV host cell line cytotoxicity counterscreen; series mostly up to 41.8 µM. An excerpt: Hepatitis C virus (HCV) infects about 200 million people in the world. Many infected people progress to chronic liver disease including cirrhosis with a risk of developing liver cancer. To date, there is no effective vaccine for hepatitis C. Current therapy based on interferon is only effective in about half of the patients and is associated with significant adverse effects. The fraction of people with HCV who can complete a successful treatment is estimated to be no more than 10 percent. Recent development of direct-acting antivirals against HCV, such as protease and polymerase inhibitors, is promising but still requires combination with peginterferon and ribavirin for maximal efficacy. In addition, these agents are associated with high rate of resistance and many have significant side effects. Due to the lack of a culture system for infectious HCV, the search for new HCV drugs has been greatly hampered. […] High-throughput screening (HTS) with an infectious HCV system would cover the complete spectrum of potentially druggable targets in all stages of HCV lifecycle, and would have more biological relevance than other cell-based assays. Moreover, targeting several key processes in the viral life cycle may not only increase antiviral efficacy; more importantly, it may also reduce the capacity of the virus to develop resistance to the compound.
The goal of this project is to identify novel HCV inhibitors as new therapies for hepatitis C, using a highly sensitive and specific assay platform based on a HCV infectious cell culture system established in the laboratory and adapted for high-throughput HCV drug screen. The primary assay was used to screen the MLPCN compound library and potential inhibitors were cherry picked for confirmation and further characterization. To evaluate the cytotoxic effect of the selected compounds, a secondary cell based counterscreen using the Promega CellTiter Glo reagent and Huh cell line was developed. The data herein is the result of the Cytotoxicity counterscreen against the cherry picked compounds. No significant activity is the desired outcome for this assay.
NIH Chemical Genomics Center [NCGC]
NIH Molecular Libraries Probe Centers Network [MLPCN]
Assay Submitter (PI): Jake Liang, NIDDK
Cells were plated in a 1536-wel tissue culture grade plates at a final concentration of 1,000 cells/well (3 uL volume). The assay plate was culture for 4 h. Then 23 nL of compounds from the library collection was added to each well and incubated for 44 h at 37C, 5% CO2. A volume of 4.5 uL CellTiterGlo reagent was to each well and the plates were incubated at room temperature for 15 min. The luminescence signal was read for 15 sec using the PerkinElmer ViewLux plate reader.
In general terms: Quantitative high-throughput screening tests each substance at several concentrations.
`CCCOc1ccc(C(=O)C(CCC(CNCC)C(=O)c2ccc(OCCC)cc2)CNCC)cc1` (stereo not drawn): the Potency was 7.91 µM (active).

Take `O=S(=O)([N-]c1nc2ccccc2nc1-[n+]1ccc(Cc2ccccc2)cc1)c1ccc(Br)s1`: the Potency result is “inactive”.

Turning to `Cc1c(-c2cccc(Cl)c2)nc2ccccc2c1C(=O)OCC(=O)N(C)C1CCS(=O)(=O)C1` (stereo not drawn), the Potency result is “inactive”.

Consider `COc1ccc(NC(=O)c2sc(N3CCOCC3)nc2-c2ccccc2)c(OC)c1`, for which the Potency entry is “inactive”.

For the compound `CC(C)(C)c1ccc(Oc2ccc(N)cc2)cc1`, the Potency entry is “inactive”.

Take `Cc1cc(-c2cccs2)nc(-n2cccc2)n1`: the Potency entry was “inactive”.

For the compound `CCCc1nc2ccccc2c(C(=O)OCc2nnc(-c3cc(OC)c(OC)c(OC)c3)o2)c1CC`, the Potency result is “inactive”.

As to `CN(C)c1nc(N)nc(CSc2nnnn2-c2cccc3ccccc23)n1`, the Potency is 6.28 µM (active).

Turning to `Cc1ccc(C)c(N2CCN(C(=O)CCCCCn3c(=S)[nH]c4ccc(N5CCOCC5)cc4c3=O)CC2)c1`, the Potency was 9.95 µM (active).

Turning to `COCCCn1c(SCc2cccc(OC)c2)nc2cc(OC)c(OC)cc2c1=N`, the Potency entry was “inactive”.

For the compound `N#C/C(=C1\CCCN1)c1nc(-c2ccccc2)cs1`, the Potency result was “inactive”.

Turning to `COc1ccc(C(C(=O)NC2CCCCC2)N(C(=O)CCl)c2ccccc2Cl)cc1` (stereo not drawn), the Potency is 2.5 µM (active).

Regarding `COc1ccc(OCCNC(=O)c2cc(C3CC3)nc3c2cnn3C(C)C)cc1`, the Potency entry was “inactive”.

These data come from PubChem BioAssay AID720576 (National Center for Advancing Translational Sciences (NCATS), 2013).
